Experimental findings from PubChem BioAssay (Tox21) are described below.

Several values for one entry are separate records, joined by “and”; a condition that tells them apart may be missing. Equal values may be shown once. Results filed as inconclusive are left out. Activity calls are given as the source filed them. Calls come from the whole dose curve; as a rule, active = well fitted cell-killing curve with a large enough effect in the repeat runs; inconclusive = weak or mixed curves, or effect the other way; inactive = no such curve, though single readings can be large or run the other way.
% is set by controls: 0 for no effect and ±100 for the full control effect; potency is the fitted concentration of half-maximal effect.

The nature of this test: qHTS assay to identify small molecule antagonists of the progesterone receptor (PR) signaling pathway - cell viability counter screen (AID 1346798). Note: nearly all actives have a fitted effect of over 50% in size. The conditions noted are these: PR-UAS-bla HEK293T viability, CellTiter-Glo luminescence, 16 h; series mostly up to 92.4 µM; activity change, negative = cytotoxicity: at the top concentration. From the text: National Center for Advancing Translational Sciences [NCATS]
NIH Chemical Genomics Center [NCGC]
U.S. Environmental Protection Agency [EPA]
National Institutes of Environmental Health Sciences [NIEHS]
National Toxicology Program [NTP]
U.S. Food and Drug Administration [FDA]
Progesterone receptor (PR), a nuclear hormone receptor, plays an important role in development, metabolic homeostasis and reproduction. It is activated by the steroid hormone progesterone. Endocrine disrupting chemicals (EDCs) and their interactions with steroid hormone receptors like PR causes disruption of normal endocrine function. To identify the compounds that inhibit PR signaling, a PR-UAS-bla GripTite cell line i.e. PR-UAS-bla HEK293T (Invitrogen, Carlsbad, CA, USA) containing a beta-lactamase reporter gene under the control of an UAS response element was used to screen Tox21 10K compound library. The cytotoxicity of the Tox21 compound library against the PR-bla cell line was tested in parallel by measuring the cell viability using CellTiter-Glo assay in the same wells.
Tox21 Assay Protocol Summary:
PR-UAS-bla HEK293T cells were dispensed at 3,000 cells/4 uL of assay medium containing 2% charcoal stripped FBS per well into black wall/clear-bottom 1536-well plates using a Multidrop Combi (ThermoFisher Scientific, Waltham, MA) dispenser. After the assay plates were incubated at a 37C and 5% CO2 for 4 hr, 23 nL of compounds dissolved in DMSO, positive controls or DMSO only was transferred to the assay plate by a Pintool station (Kalypsys, San Diego, CA), followed by addition of 1 uL of R5020 in assay medium using a Flying Reagent Dispenser (FRD, Aurora Discovery, San Diego, CA). The plates were incubated at 37C and 5% CO2 for 16 hr. Then 1 uL of LiveBLAzer B/G FRET substrate was added using a Flying Reagent Dispenser, the plates were incubated at room temperature for 2 hours, and fluorescence intensity was measured by an Envision plate reader (PerkinElmer, Shelton, CT). For cell viability readout that measures cytotoxicity, 4 uL/well of CellTiter-Glo reagent was added into the assay plates using a FRD. After 30 min incubation at room temperature, the luminescence intensity in the plates was measured using a ViewLux (PerkinElmer) plate reader.
In general terms: qHTS replaces the single test concentration by a dilution series.
Take `Clc1ccc(CSC(Cn2ccnc2)c2ccc(Cl)cc2Cl)cc1` (stereo not given): the Potency was 6.68 µM (active).

Turning to `CCc1cc(C)cc(CC)c1-c1c(OC(=O)C(C)(C)C)n2n(c1=O)CCOCC2`, the “activity change, negative = cytotoxicity” value is 2.55% (inactive).

For `Cl/C=C\CCl`, the “activity change, negative = cytotoxicity” value is -17.7% (inactive).

On to `CC(Cl)CN(C)C` (stereo not given), for which the “activity change, negative = cytotoxicity” value was -7.64% (inactive).

In the case of `O=c1ssc(Cl)c1Cl`, the “activity change, negative = cytotoxicity” value was 11.2% (inactive).

Regarding `CC(=O)O[C@H]1CC[C@@]2(C)C(=CC[C@@H]3[C@@H]2CC[C@]2(C)C(=O)CC[C@@H]32)C1`, the Potency is 68.6 µM (active).

As to `COCC(=O)N(c1c(C)cccc1C)[C@H](C)C(=O)OC`, the “activity change, negative = cytotoxicity” value was 0.858% (inactive).

As for `COC(=O)N(C(=O)N1COC2(C(=O)OC)Cc3cc(Cl)ccc3C2=N1)c1ccc(OC(F)(F)F)cc1` (stereo not given), the “activity change, negative = cytotoxicity” value is 27.2% [at 42.5 µM] (inactive).

With `CN(C)C(=S)[S-].CN(C)C(=S)[S-].[Cu+2]`, the Potency was 1.18 µM (active).

Turning to `O=C(Cl)c1ccc(Cl)cc1`, the “activity change, negative = cytotoxicity” value was -0.586% (inactive).

`C[C@]12CC[C@H](O)C[C@H]1CC[C@@H]1[C@@H]2C[C@@H](O)[C@]2(C)[C@@H](C3=CC(=O)OC3)CC[C@]12O`: the Potency was 1.72 µM (active).

Regarding `S=C(SSC(=S)N1CCCCC1)N1CCCCC1`, the Potency is 0.531 µM (active).

With `Cc1cc(C(F)(C(F)(F)F)C(F)(F)F)ccc1NC(=O)c1cccc(I)c1C(=O)NC(C)(C)CS(C)(=O)=O`, the “activity change, negative = cytotoxicity” value is 0.917% [at 42.5 µM] (inactive).

As to `O=[N+]([O-])O.O=[N+]([O-])O.[Cd]`, the Potency is 3.06 µM (active).

Consider `ClC1=C(Cl)C2(Cl)C3C(Cl)C=CC3C1(Cl)C2(Cl)Cl` (stereo not given), for which the Potency entry was “inactive”.

For `CCc1ccccc1C`, the “activity change, negative = cytotoxicity” value was -6.88% (inactive).

Regarding `C[C@@H]1CC[C@@]2(OC1)O[C@H]1[C@@H](O)[C@H]3[C@@H]4CC[C@H]5C[C@@H](O[C@@H]6O[C@H](CO)[C@H](O[C@@H]7O[C@H](CO)[C@@H](O)[C@H](O[C@@H]8OC[C@@H](O)[C@H](O)[C@H]8O)[C@H]7O[C@@H]7O[C@H](CO)[C@@H](O)[C@H](O[C@@H]8O[C@H](CO)[C@@H](O)[C@H](O)[C@H]8O)[C@H]7O)[C@H](O)[C@H]6O)[C@H](O)C[C@]5(C)[C@H]4CC[C@]3(C)[C@H]1[C@@H]2C`, the Potency was 16.3 µM (active).

With `Brc1c(Br)c(Br)c(Oc2c(Br)c(Br)c(Br)c(Br)c2Br)c(Br)c1Br`, the activity change, negative = cytotoxicity is -6.81% [at 18.9 µM] (inactive).

`C[C@@H]1O[C@@H](O[C@H]2C[C@@H](O)[C@]3(CO)[C@H]4[C@H](O)C[C@]5(C)[C@@H](C6=CC(=O)OC6)CC[C@]5(O)[C@@H]4CC[C@]3(O)C2)[C@H](O)[C@H](O)[C@H]1O`: the Potency is 81.9 nM (active) and 150 nM (active).

As to `CC(C)C(=O)Cl`, the “activity change, negative = cytotoxicity” value was 1.45% (inactive).

Take `CCCCCCCCCCCCCCCC[N+](C)(C)C`: the Potency was 29.8 µM (active).

Consider `COc1cccc2c1C(=O)c1c(O)c3c(c(O)c1C2=O)C[C@@](O)(C(=O)CO)CC3OC1CC(N2CCOC(OC)C2)C(O)C(C)O1` (stereo not given in full), for which the Potency was 0.266 µM (active).

Turning to `Clc1ccc(C(c2ccccc2Cl)C(Cl)(Cl)Cl)cc1` (stereo not given), the Potency entry is “inactive”.

Turning to `ClCCN1CCOCC1`, the “activity change, negative = cytotoxicity” value was -6.9% (inactive).

For `N#C/C=C/c1ccccc1`, the “activity change, negative = cytotoxicity” value is -6.27% (inactive).

Turning to `COc1ccc(/C(=C/C(=O)N2CCOCC2)c2ccc(Cl)cc2)cc1OC`, the “activity change, negative = cytotoxicity” value was -14.3% (inactive).

For `CCCSP(=O)(OCC)SCCC`, the “activity change, negative = cytotoxicity” value is 25.5% (inactive).

Take `O=C(Nc1ccc2[nH]ccc2c1)c1cc2cc(F)ccc2n1Cc1cccc(F)c1`: the Potency is 48.6 µM (active).

For the molecule `ClC(Cl)=C(Cl)Cl`, the “activity change, negative = cytotoxicity” value was 6.93% (inactive).

As to `CC(=O)OC1(c2ccccc2)CCN(CCc2ccccc2)CC1`, the “activity change, negative = cytotoxicity” value is -3.7% (inactive).

`CCN`: the “activity change, negative = cytotoxicity” value is 3.58% (inactive).

As to `CC(C)(C)OO`, the “activity change, negative = cytotoxicity” value is -12.1% (inactive).

With `CC(C)(C)c1ccc(CSc2cnn(C(C)(C)C)c(=O)c2Cl)cc1`, the “activity change, negative = cytotoxicity” value was -3.36% (inactive).

As to `C[CH2][Hg][N]1C(=O)C2C(C1=O)C1(Cl)C(Cl)=C(Cl)C2(Cl)C1(Cl)Cl` (stereo not given), the Potency was 14.6 µM (active).

`BrC(Br)Br`: the “activity change, negative = cytotoxicity” value is 1.83% (inactive).

Regarding `Oc1ccc(I)cc1`, the “activity change, negative = cytotoxicity” value was -17.8% (inactive).

Regarding `Clc1ccc(C(c2ccc(Cl)cc2)C(Cl)(Cl)Cl)cc1`, the “activity change, negative = cytotoxicity” value is -2.56% [at 42.5 µM] (inactive).

Regarding `[Cd+2].[Cl-].[Cl-]`, the Potency is 4.36 µM (active) and 2.73 µM (active).

As to `CC(=[OH+])/C=C(/C)[O-].CC(=[OH+])/C=C(\C)[O-].CC(=[OH+])/C=C(\C)[O-].[Al]`, the “activity change, negative = cytotoxicity” value was 2.33% (inactive).

Turning to `Clc1ccc(COC(Cn2ccnc2)c2ccc(Cl)cc2Cl)cc1` (stereo not given), the Potency was 18 µM (active) and 27.2 µM (active) and 6.68 µM (active).
